Out of some 5,500 compounds screened, about 2,000 (36%) were called active. Inconclusive results (about 18%) are left out. Some of the results follow. Values without a mark were called inactive. Cut-off read from the data, not from the text of the source: active = normalized growth mostly below about 0.91 (no sharp cut-off); inconclusive = no clear call, values can overlap the other calls; inactive = mostly above about 0.92.
Assay: chemical genetic growth profiling, strain panel (AID 1159580);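 note: tested at 20 µM; growth read once vehicle control cultures reached saturation at 30 °C; 1 = growth at the plate median or of vehicle wells; lower values mean less growth of the strain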
Settings: S. cerevisiae deletion strains, growth OD

For CCC(c1ccc(O)cc1)C(CC)c1ccc(O)cc1 (stereo not drawn), the normalized growth (locus YAL013W, strain DEP1, hits give low values) was 0.998, the normalized growth (locus YAL021C, strain ccr4, hits give low values) was 0.93 and the normalized growth (locus YAL026C, strain drs2, hits give low values) was 0.835 (active). The normalized growth (locus YAL030W, strain snc1, hits give low values) was 0.918 (active), the normalized growth (locus YBL061C, strain skt5, hits give low values) was 0.982 and the normalized growth (locus YBR009C, strain hhf1, hits give low values) was 0.77 (active). For the same molecule, the normalized growth (locus YBR021W, strain FUR4, hits give low values) was 0.972, the normalized growth (locus YBR023C, strain chs3, hits give low values) was 0.966 and the normalized growth (locus YBR171W, strain sec66, hits give low values) was 0.993. The normalized growth (locus YBR229C, strain ROT2, hits give low values) was 0.993, the normalized growth (locus YBR231C, strain swc5, hits give low values) was 0.989 and the normalized growth (locus YBR279W, strain paf1, hits give low values) was 0.95. The normalized growth (locus YCL011C, strain gbp2, hits give low values) was 0.858 (active), the normalized growth (locus YCL016C, strain dcc1, hits give low values) was 0.95 and the normalized growth (locus YCL029C, strain bik1, hits give low values) was 0.987. For the same molecule, the normalized growth (locus YCL061C, strain MRC1, hits give low values) was 0.958, the normalized growth (locus YCL069W, strain vba3, hits give low values) was 0.951 and the normalized growth (locus YCR088W, strain abp1, hits give low values) was 0.974. For the same molecule, the normalized growth (locus YDL005C, strain med2, hits give low values) was 0.92, the normalized growth (locus YDL035C, strain GPR1, hits give low values) was 0.914 and the normalized growth (locus YDL040C, strain nat1, hits give low values) was 0.998. It also gave a normalized growth (locus YDL074C, strain BRE1, hits give low values) of 0.878, a normalized growth (locus YDL101C, strain DUN1, hits give low values) of 0.989 and a normalized growth (locus YDL134C, strain PPH21, hits give low values) of 0.998. The normalized growth (locus YDL185W, strain tfp1, hits give low values) was 0.995, the normalized growth (locus YDL192W, strain arf1, hits give low values) was 0.969 and the normalized growth (locus YDR001C, strain nth1, hits give low values) was 0.997. For the same molecule, the normalized growth (locus YDR069C, strain doa4, hits give low values) was 0.894 (active), the normalized growth (locus YDR101C, strain arx1, hits give low values) was 0.968 and the normalized growth (locus YDR137W, strain rgp1, hits give low values) was 0.415 (active). For the same molecule, the normalized growth (locus YDR150W, strain NUM1, hits give low values) was 1.01, the normalized growth (locus YDR159W, strain sac3, hits give low values) was 0.723 (active) and the normalized growth (locus YDR162C, strain NBP2, hits give low values) was 0.931. The normalized growth (locus YDR195W, strain ref2) was 1.02, the normalized growth (locus YDR297W, strain sur2, hits give low values) was 0.923 and the normalized growth (locus YDR318W, strain mcm21, hits give low values) was 0.944. The normalized growth (locus YDR334W, strain swr1, hits give low values) was 1.02, the normalized growth (locus YDR335W, strain msn5, hits give low values) was 0.938 and the normalized growth (locus YDR388W, hits give low values) was 0.966. For the same molecule, the normalized growth (locus YDR392W, strain spt3, hits give low values) was 0.743, the normalized growth (locus YDR502C, strain sam2, hits give low values) was 0.959 and the normalized growth (locus YEL003W, strain gim4, hits give low values) was 0.891 (active). The normalized growth (locus YEL037C, strain rad23, hits give low values) was 1, the normalized growth (locus YEL061C, strain CIN8 (second series), hits give low values) was 1 and the normalized growth (locus YEL061C, strain CIN8, hits give low values) was 1. The normalized growth (locus YER015W, strain faa2, hits give low values) was 0.901 (active), the normalized growth (locus YER016W, strain bim1, hits give low values) was 0.94 and the normalized growth (locus YER110C, hits give low values) was 1.01. The normalized growth (locus YER111C, strain swi4, hits give low values) was 1, the normalized growth (locus YER155C, strain BEM2 (second series), hits give low values) was 0.942 and the normalized growth (locus YER155C, strain BEM2, hits give low values) was 1.02. It also gave a normalized growth (locus YER167W, strain BCK2, hits give low values) of 0.972, a normalized growth (locus YFR010W, strain ubp6, hits give low values) of 0.957 and a normalized growth (locus YGL078C, strain dbp3, hits give low values) of 0.976. For the same molecule, the normalized growth (locus YGL086W, strain mad1, hits give low values) was 0.958, the normalized growth (locus YGL167C, strain pmr1, hits give low values) was 0.987 and the normalized growth (locus YGL173C, strain kem1, hits give low values) was 0.825 (active). For the same molecule, the normalized growth (locus YGL227W, strain vid30, hits give low values) was 0.994, the normalized growth (locus YGL240W, strain doc1, hits give low values) was 0.863 (active) and the normalized growth (locus YGL248W, strain PDE1, hits give low values) was 0.998. For the same molecule, the normalized growth (locus YGL253W, strain hxk2, hits give low values) was 0.953, the normalized growth (locus YGR078C, strain PAC10, hits give low values) was 0.952 and the normalized growth (locus YGR135W, strain pre9, hits give low values) was 0.968. For the same molecule, the normalized growth (locus YGR229C, strain SMI1, hits give low values) was 0.813, the normalized growth (locus YGR252W, strain gcn5, hits give low values) was 0.902 and the normalized growth (locus YHR013C, strain ard1, hits give low values) was 1.21 [resistant] (active). For the same molecule, the normalized growth (locus YHR027C, strain rpn1, hits give low values) was 0.933, the normalized growth (locus YHR030C, strain SLT2, hits give low values) was 0.993 and the normalized growth (locus YHR079C, strain IRE1 (second series), hits give low values) was 0.971. It also gave a normalized growth (locus YHR094C, strain hxt1, hits give low values) of 0.999, a normalized growth (locus YHR129C, strain ARP1, hits give low values) of 1.01 and a normalized growth (locus YHR142W, strain chs7, hits give low values) of 0.911. The normalized growth (locus YHR200W, strain rpn10, hits give low values) was 0.981, the normalized growth (locus YIL073C, strain SPO22, hits give low values) was 0.951 and the normalized growth (locus YIL125W, strain kgd1, hits give low values) was 0.994. The normalized growth (locus YIR030C, strain dcg1, hits give low values) was 1.01, the normalized growth (locus YJL092W, strain hpr5, hits give low values) was 0.967 and the normalized growth (locus YJL095W, strain BCK1 (second series), hits give low values) was 0.799 (active). For the same molecule, the normalized growth (locus YJL095W, strain BCK1, hits give low values) was 0.855, the normalized growth (locus YJL115W, strain asf1, hits give low values) was 1.02 and the normalized growth (locus YJL129C, strain trk1, hits give low values) was 0.675 (active). For the same molecule, the normalized growth (locus YJL134W, strain LCB3, hits give low values) was 0.999, the normalized growth (locus YJL154C, strain vps35, hits give low values) was 0.996 and the normalized growth (locus YJL164C, strain tpk1, hits give low values) was 0.687 (active). The normalized growth (locus YJL166W, strain qcr8, hits give low values) was 0.812 (active), the normalized growth (locus YJL168C, strain set2, hits give low values) was 0.994 and the normalized growth (locus YJL187C, strain SWE1 (second series), hits give low values) was 0.964. For the same molecule, the normalized growth (locus YJR043C, strain POL32, hits give low values) was 0.999.
